Measurements from PubChem BioAssay AID796 (Columbia University Molecular Screening Center, 2007).
About 410 (0.44%) of roughly 94,000 compounds were called active. Shown is part of a subset that was picked to be rich in actives. A number with no mark means an inactive call.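 The calls were made as follows: active = inhibition above about 30% together with a positive call from visual inspection of the well image (limit read from the data); inconclusive = inhibition above a set limit but visual check negative; inactive = inhibition not above a set limit, visual check negative.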

Assay: inhibitors of IL-1B driven NFkB p65 nuclear import, primary screen, imaging, HUVEC, IL-1B stimulus, high-content imaging (AID 796);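 also: nuclear over cytoplasmic p65 intensity ratio measured by imaging; 0% = IL-1B stimulated DMSO wells and 100% = unstimulated DMSO wells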
Conditions: HUVEC IL-1B NFkB p65 nuclear translocation imaging; at 2 µM; stronger effect = higher value

SMILES	inhibition
COc1ccccc1NC(=O)c1ccc(C)s1	-3.2%
COC(=O)c1c(CCl)noc1C(=O)NC(C)C	-0.8%
O=C(CSc1nnnn1C1CCCC1)Nc1ccc2c(c1)OCCO2	-42.7%
CC(C)C(=O)NC(=S)Nc1ccccc1F	1.1%
N/C(=N\OC(=O)c1cc(-c2ccccc2)nc2ccccc12)c1ccncc1	8%
O=C(CSCc1c(Cl)cccc1Cl)NN1C(=O)c2ccccc2C1=O	7.6%
COc1ccc(/C=N/Nc2nc3ccccc3o2)cc1OC	45.9% (active)
CCc1ccccc1NC(=O)CSc1nnc([C@@H](NC(=O)OC(C)(C)C)C(C)C)o1	0.3%
COC(=O)C1(O)CC(C(C)C)=NN1C(=O)c1ccc(Cl)cc1 (stereo not given)	-3.2%
COc1cc(OC)cc(C(=O)NC2CCN(C(=O)N3c4ccccc4Sc4ccccc43)CC2)c1	-1.1%
CC1C/C(=N/NC(=O)c2cccs2)CC(C)(C)C1 (stereo not given)	25.5%
O=C(NC1CCN(C(=S)NCc2ccco2)CC1)c1ccc(F)cc1	-2.5%
Cc1ccc(SCC(=O)Nc2ncc(C)s2)cc1	-75.7%
O=C(NCc1ccccc1Cl)c1csc2c1CCCCC2	6.8%
CCOc1ccccc1NC(=O)C1CCN(S(=O)(=O)c2c(C)nn(C)c2C)CC1	13.5%
COc1cc(/C=N/Nc2nn3cnnc3c3ccccc23)cc(OC)c1OC	-1.1%
COc1ccc(OC)c(S(=O)(=O)Nc2ccccc2F)c1	-16.7%
C=CCOc1ccc(Cl)cc1CNCCCN1CCOCC1	5.6%
O=C(COc1ccc(/C=N/NS(=O)(=O)c2ccccc2)cc1)NCCc1ccccc1	3.5%
Cc1cc(C)cc(N(C(C)C(=O)Nc2c(C)n(C)n(-c3ccccc3)c2=O)S(C)(=O)=O)c1 (stereo not given)	47.4% (active)
O=C(/C=C/c1ccco1)Nc1ccc(Oc2ccccc2)cc1	-2.7%
Cc1cccc(NC(=O)c2ccc(OCC(=O)NCc3ccccc3)cc2)c1C	12.8%

SMILES	inhibition
O=[N+]([O-])c1ccccc1OCCCCN1CCCCC1	1.7%
CCc1nc(C)ccc1OCC(=O)N(CC)CC	5.7%
O=C(Nc1ccccc1-c1nnn(CC(=O)N2CCCc3ccccc32)n1)c1cccc(Cl)c1	9.4%
CCC1(C)Cc2c(sc3[nH]c(=S)n(Cc4ccccc4)c(=O)c23)CO1 (stereo not given)	-4.8%
c1ccc2c(C[n+]3csc4ccccc43)cccc2c1	-13.2%
COc1ccc(Cl)cc1NC(=O)CN(C)C(=O)CNC(=O)C12CC3CC(CC(C3)C1)C2	-36%
CCOc1ccc(S(=O)(=O)Nc2nc3cc(OC)ccc3s2)cc1	-6%
Cc1cc(C)c2nc(NC(=O)c3ccc4c(c3)OCO4)sc2c1	9%
O=C(Nc1ccc(-n2ccnc2P(=O)(O)c2ccccc2)cc1)c1ccccc1Br	-9.1%
CN(CC(=O)Nc1cccc2c1CCCC2)S(=O)(=O)c1ccc(Cl)cc1	8.4%
Cn1c(CNc2nc(-c3ccccc3)cs2)nnc1SCC(=O)c1ccccc1	-14.8%
CC(C)C(NS(=O)(=O)c1cccs1)C(=O)Nc1nc(C(C)(C)C)cs1 (stereo not given)	1.6%
CC(C)(CNCC(O)c1ccccc1)N1CCOCC1 (stereo not given)	-8.1%
Cc1cccc(NC(=O)CSc2nnc(CCCCCNC(=O)OC(C)(C)C)o2)c1C	55.4% (active)
Cc1[nH]nc(-c2ccc(OCc3cnn(-c4ccccc4)c3)cc2O)c1Oc1ccc(Cl)cc1	-4.6%
COc1ccc(CC(=O)Nc2ccc(-c3nnc(-c4ccc(C)cc4)o3)cc2)cc1	-3.1%
Cc1[nH]c(=O)c(C(=O)/C=C/c2ccccc2)c2c1CCCC2	-9.9%
COc1ccc(C2=NOC3(CC(=O)N(c4ccc(Cl)cc4)C3=O)C2)c(OC)c1 (stereo not given)	0.4%
CC1=NN(Cc2ccccc2)C(=O)/C1=C/c1ccc(N(C)C)cc1	-0.4%
COc1cccc(/C=N/NC(=O)c2cccc([N+](=O)[O-])c2)c1OS(=O)(=O)c1ccc(C)cc1	1.2%
COC(=O)C(NC(=O)c1ccc(OC)cc1)(Nc1ncc(S(=O)(=O)c2ccc([N+](=O)[O-])cc2)s1)C(F)(F)F (stereo not given)	10.1%
Cc1nnc(SCC(=O)N/N=C/c2cn(-c3ccccc3)nc2-c2ccc(F)cc2)n1-c1ccccc1	16.3%

SMILES	inhibition
Cc1nc(N2CCOCC2)nc2c1CCCC2	1.7%
CONC(=O)c1cc(OCC(F)(F)F)ccc1OCC(F)(F)F	4.4%
COc1nc(-c2ccc(Cl)cc2)ccc1-c1noc(-c2cccs2)n1	-5.8%
Cc1ccc(N(CC(=O)Nc2cc(C)cc(C)c2)S(=O)(=O)c2cccc3nonc23)cc1	0.6%
COc1ccc(C(F)(F)F)cc1N/C=C\c1nnnn1-c1ccc(C)cc1	7.9%
CCN(CC)C(=O)CSc1nc2ccccc2o1	-3.4%
CSc1nc(N(C)NC(=O)c2cccc(C)c2)c2ccccc2n1	34.2% (active)
COc1ccc(CNCCCO)cc1OC	2.4%
O=S(=O)(c1cnccc1N1CCN(/N=C/c2ccc(Br)cc2)CC1)N1CCCCC1	-15.8%
Nc1nc(Br)c2ccccc2c1-c1ccc(F)cc1	-12.8%
Cc1cc(=O)[nH]c(SCc2cccc(F)c2)n1	-8.1%
C=CCn1c(COc2cccc3cccnc23)nnc1SCC(=O)OC	30.7% (active)
O=C(Oc1ccccc1C(=S)N1CCCCC1)c1cc([N+](=O)[O-])cc([N+](=O)[O-])c1	-5.6%
COc1ccc(S(=O)(=O)Nc2ccc3c(c2)OCO3)cc1Cl	96.2% (active)
Cn1cnc([N+](=O)[O-])c1Sc1ccccc1	7%
Cc1occc1C(=O)NNC(=S)NCC(C)C	-8.5%
CCCCOc1ccc(C(=O)NCc2ccncc2)cc1	-7.4%
OC(c1ccccc1)c1nccn1Cc1ccccc1 (stereo not given)	-26.3%
CC(C)NC(=O)C(=O)N/N=C/c1ccco1	-6.9%
CC1(C)CC(=O)C=C(NCCCN2CCCC2=O)C1	99.7% (active)
CC(CC(=O)Nc1cc(C(F)(F)F)ccc1Cl)c1ccccc1 (stereo not given)	-2.6%
